Assay results taken from PubChem BioAssay (Tox21).
A number with no mark means an inactive call. Entries that show only a call come without a potency. Calls of active or inactive are those of the source. Unless noted, the call rests on the fitted dose curve; in most records, active means well fitted curve in the direction sought with a large enough effect in the repeat runs; inconclusive means weak or mixed curves; inactive means no such curve, though single readings can be large; an effect the other way counts as inactive or inconclusive.

Legend:
[1] = qHTS assay for small molecule agonists of the p53 signaling pathway (AID 651631; calls by dose curve; further: nearly all actives have a fitted effect of over 15% in size)
Summary of the method: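 HCT-116 cells carrying a stable p53 response element–beta-lactamase reporter were plated, rested 5 h at 37 °C, then exposed to compound in DMSO for 16 h at 37 °C; reporter activity was read as FRET substrate fluorescence after 2 h at room temperature.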

[2] = qHTS assay for small molecules that induce genotoxicity in human embryonic kidney cells expressing luciferase-tagged ATAD5 (AID 651632); further: nearly all actives have a fitted effect of over 15% in size
Summary of the method: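 A rise in luciferase signal from ATAD5-tagged HEK293T cells marks genetic stress. Cells were exposed to compounds for 16 hr at 37C, 5% CO2, then luciferase was quantified after a 30 min room-temperature incubation with Amplite.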

[3] = qHTS assay for small molecule agonists of the p53 signaling pathway - cell viability (AID 651633; calls by dose curve; further: series mostly up to about 83 µM; nearly all actives have a fitted effect of over 30% in size)
Summary of the method: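 p53RE-bla cells, seeded at 4,000 per well and rested 5 h at 37 C/5% CO2, received compounds in DMSO for 16 h at 37 C. CellTiter-Glo was then added, and luminescence was read after 30 min at room temperature to gauge cytotoxicity.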

[4] = qHTS assay for small molecule disruptors of the mitochondrial membrane potential - cell viability (AID 720634; calls by dose curve;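 further: human HepG2 liver cancer cells; series mostly up to about 83 µM; nearly all actives have a fitted effect of over 20% in size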)
Summary of the method: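 Cytotoxicity was quantified from ATP content by CellTiter-Glo luminescence in the same wells as the MMP dye read-out. HepG2 (2,000 cells/well) were plated overnight and exposed to compounds for 1 hr at 37 C.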

[5] = qHTS assay for small molecule disruptors of the mitochondrial membrane potential (AID 720635); further: potency means the concentration at half of the fitted maximal effect
Summary of the method: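 HepG2 cells (2,000/well) attached overnight at 37C, then took compound for 1 hr at 37C, 5% CO2. Mito-MPS dye was added for 30 min; fluorescence was read at 490/535 nm (monomers) and 540/590 nm (aggregates).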

[6] = qHTS assay to test for compound auto fluorescence at 590 nm (red) in HepG2 cells (AID 720674)
Summary of the method: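 Intrinsic compound fluorescence in the red window (Ex/Em 540/590 nm) is measured in attached HepG2 cells exposed for 1 hr, DMSO vehicle as baseline, benchmarked to Rose Bengal sodium.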

[7] = qHTS assay to test for compound auto fluorescence at 535 nm (green) in HepG2 cells (AID 720675)
[8] = qHTS assay to test for compound auto fluorescence at 460 nm (blue) in HEK293 cells (AID 720678)
Summary of the method: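 Triamterene serves as the blue fluorophore standard. Compound signal at 405/460 nm is read in HEK293 wells (2,000 cells, 10% dialyzed FBS) after overnight treatment at 37C.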

[9] = qHTS assay to test for compound auto fluorescence at 590 nm (red) in HEK293 cells (AID 720679)
Summary of the method: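 We plated HEK293 cells in 10% dialyzed FBS medium, let them adhere for 4-5 hr, then added 23 nL compound. Overnight at 37C and 5% CO2 preceded fluorescence measurement at 540/590nm.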

[10] = qHTS assay to test for compound auto fluorescence at 535 nm (green) in HEK293 cells (AID 720680)
[11] = qHTS assay to test for compound auto fluorescence at 460 nm (blue) in HEK293 cell free culture (AID 720681)
Summary of the method: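 Test compounds were pinned into cell-free culture medium (DMEM with 10% FBS) and fluorescence was read directly at Ex/Em 405/460 nm. Signals were expressed as fluorescence equivalents of triamterene, with DMSO vehicle as control.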

[12] = qHTS assay to test for compound auto fluorescence at 535 nm (green) in HEK293 cell free culture (AID 720682)
Summary of the method: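 Read-out: 485/535 nm fluorescence intensity, calibrated against fluorescein. Medium only (DMEM + 10% FBS, no cells); test compound or DMSO vehicle added by pintool before plate reading.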

[13] = qHTS assay to test for compound auto fluorescence at 590 nm (red) in HEK293 cell free culture (AID 720683)
Summary of the method: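 Tox21 10K library compounds were pinned into cell-free DMEM with 10% FBS and fluorescence was read at excitation 540 nm. Activity is expressed as Rose Bengal sodium equivalency.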

[14] = qHTS assay to test for compound auto fluorescence at 590 nm (red) in HepG2 cell free culture (AID 720684)
Summary of the method: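 Readout: intrinsic compound fluorescence at 590 nm emission after 540 nm excitation, scaled to Rose Bengal sodium. Matrix was cell-free MEM with 10% FBS; DMSO vehicle wells served as control.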

[15] = qHTS assay to test for compound auto fluorescence at 460 nm (blue) in HepG2 cell free culture (AID 720685)
Summary of the method: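 Cell-free plates of MEM plus 10% FBS received 23 nL compound or DMSO vehicle; blue-channel (405/460 nm) intensity scored against triamterene as reference fluorophore.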

[16] = qHTS assay to test for compound auto fluorescence at 535 nm (green) in HepG2 cell free culture (AID 720686)
[17] = qHTS assay to test for compound auto fluorescence at 460 nm (blue) in HepG2 cells (AID 720687)
Summary of the method: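 Cells (2,000/well in MEM with 10% FBS) attached overnight at 37 C, then were exposed to compound or DMSO for 1 hr at 37 C, 5% CO2. Fluorescence read at Ex/Em 405/460 nm, expressed as triamterene-equivalent signal.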

[18] = target: Glucocorticoid receptor (Homo sapiens) (UniProt P04150); assay: qHTS assay to identify small molecule agonists of the glucocorticoid receptor (GR) signaling pathway (AID 720691; active means well fitted activation curve with a large enough effect in the signal ratio in the repeat runs, not every such curve was filed as active; inconclusive means weak or mixed curves, or effect the other way; inactive means no such curve, though single readings can be large or run the other way; the % refers to the signal ratio; further: potency means the concentration at half of the fitted maximal effect)
Summary of the method: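 Agonist-mode qHTS in HeLa cells stably expressing a glucocorticoid-response-element beta-lactamase reporter. Fluorescence intensity read with FRET substrate (2 h, room temperature) after 18 h compound treatment at 37 C.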

[19] = target: Glucocorticoid receptor (Homo sapiens) (UniProt P04150); assay: qHTS assay to identify small molecule antagonists of the glucocorticoid receptor (GR) signaling pathway (AID 720692; active means well fitted inhibition curve with a large enough effect in the signal ratio in the repeat runs, not every such curve was filed as active; inconclusive means weak or mixed curves, or effect the other way; inactive means no such curve, though single readings can be large or run the other way; the % refers to the signal ratio)
Summary of the method: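 Inhibition of dexamethasone-driven (5 nM final) beta-lactamase expression was measured in GRE-reporter HeLa cells over 18 h at 37C. Fluorescence was read after 2 h with the B/G FRET substrate at room temperature.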

[20] = qHTS assay for small molecules that induce genotoxicity in human embryonic kidney cells expressing luciferase-tagged ATAD5 - cell viability (AID 651634; calls by dose curve; further: nearly all actives have a fitted effect of over 25% in size)
Summary of the method: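 Cytotoxicity counter-readout: after 15.5 hr compound treatment at 37C, live-cell protease activity in ATAD5-luciferase HEK293T cells measured by CellTiter-Fluor fluorescence, 30 min development at 37C.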

Chain of Glucocorticoid receptor (Homo sapiens) (P04150 whole entry, looked up): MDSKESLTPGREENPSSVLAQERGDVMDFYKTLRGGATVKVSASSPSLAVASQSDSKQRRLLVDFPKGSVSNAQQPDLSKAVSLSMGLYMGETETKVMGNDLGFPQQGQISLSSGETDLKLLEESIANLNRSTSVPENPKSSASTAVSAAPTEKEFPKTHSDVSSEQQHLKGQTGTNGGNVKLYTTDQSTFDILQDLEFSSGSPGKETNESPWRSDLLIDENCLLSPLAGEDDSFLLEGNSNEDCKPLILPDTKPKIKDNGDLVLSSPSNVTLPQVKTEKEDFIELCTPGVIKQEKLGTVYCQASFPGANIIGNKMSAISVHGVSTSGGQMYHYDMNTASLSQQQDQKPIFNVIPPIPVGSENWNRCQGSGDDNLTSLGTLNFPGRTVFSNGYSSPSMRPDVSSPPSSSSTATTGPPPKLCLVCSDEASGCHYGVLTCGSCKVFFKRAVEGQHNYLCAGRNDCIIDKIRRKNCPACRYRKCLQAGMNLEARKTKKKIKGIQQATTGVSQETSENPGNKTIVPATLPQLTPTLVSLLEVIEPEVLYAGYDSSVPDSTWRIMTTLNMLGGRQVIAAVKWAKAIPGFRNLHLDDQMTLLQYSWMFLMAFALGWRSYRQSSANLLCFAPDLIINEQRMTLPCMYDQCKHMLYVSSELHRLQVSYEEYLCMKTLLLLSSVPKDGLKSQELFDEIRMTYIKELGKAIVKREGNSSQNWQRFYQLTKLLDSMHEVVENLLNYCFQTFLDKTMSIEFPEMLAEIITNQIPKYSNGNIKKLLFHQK

Row | SMILES | Potency [1] | Potency [2] | Potency [3] | outcome [4] | Potency [5] | outcome [6] | outcome [7] | Potency [8] | outcome [9] | outcome [10] | Potency [11] | outcome [12] | outcome [13] | outcome [14] | Potency [15] | outcome [16] | Potency [17] | Potency [18] | Potency [19] | Potency [20]
1 | O=S(=O)(Cl)c1c(Cl)cccc1Cl | inactive | inactive | inactive | inactive | inactive | inactive | inactive | inactive | inactive | inactive | inactive | inactive | inactive | inactive | inactive | inactive | inactive | inactive | inactive | –
2 | N[C@@H](Cc1cc(I)c(O)c(I)c1)C(=O)O | inactive | inactive | inactive | – | – | inactive | inactive | inactive | inactive | inactive | inactive | inactive | – | inactive | inactive | inactive | inactive | inactive | inactive | inactive
3 | CN=C(N)NC(=O)Nc1c(C)cccc1C | inactive | inactive | inactive | inactive | inactive | inactive | inactive | inactive | inactive | inactive | inactive | inactive | – | inactive | inactive | – | inactive | inactive | inactive | –
4 | CCN(CC)CCNC(=O)c1cc(Cl)c(N)cc1OC | inactive | inactive | inactive | inactive | inactive | – | inactive | – | inactive | inactive | inactive | inactive | inactive | inactive | inactive | inactive | inactive | – | – | –
5 | CC(=O)OCC(=O)[C@@]1(OC(C)=O)[C@@H](C)C[C@H]2[C@@H]3C[C@H](F)C4=CC(=O)C=C[C@]4(C)[C@@]3(F)[C@@H](O)C[C@@]21C | inactive | inactive | inactive | inactive | – | inactive | inactive | inactive | inactive | inactive | inactive | inactive | inactive | inactive | inactive | inactive | inactive | 0.0379 µM [inconclusive] (active) | – | –
6 | CC(CO)(CO)C(=O)O | inactive | inactive | inactive | inactive | inactive | inactive | inactive | inactive | inactive | inactive | – | inactive | inactive | inactive | inactive | inactive | inactive | – | – | –
7 | O=[N+]([O-])C1(Br)COCOC1 | inactive | – | inactive | – | 48.6 µM (active) | inactive | inactive | inactive | inactive | inactive | – | inactive | inactive | inactive | inactive | inactive | inactive | – | – | –
8 | C[C@H](CS)C(=O)N1CCC[C@H]1C(=O)O | inactive | – | inactive | inactive | – | inactive | inactive | inactive | inactive | inactive | inactive | inactive | inactive | inactive | inactive | – | inactive | inactive | inactive | –
9 | CCC(CO)(CO)CO | inactive | – | inactive | – | – | inactive | inactive | inactive | inactive | inactive | inactive | inactive | inactive | inactive | – | inactive | inactive | inactive | – | inactive
10 | COc1ccc(-c2cc(=S)ss2)cc1 | inactive | – | inactive | inactive | 2.11 µM (active) | – | inactive | inactive | inactive | inactive | inactive | inactive | – | inactive | inactive | inactive | inactive | inactive | – | inactive
11 | NC(=O)c1ccccc1[N+](=O)[O-] | inactive | – | inactive | inactive | – | inactive | inactive | – | inactive | inactive | inactive | inactive | inactive | inactive | – | inactive | inactive | – | – | inactive
12 | BrC(Br)C(Br)Br | inactive | – | inactive | inactive | inactive | – | inactive | inactive | inactive | inactive | inactive | inactive | inactive | inactive | inactive | inactive | inactive | inactive | inactive | inactive
13 | Nc1cccc2c(N)cccc12 | – | inactive | inactive | inactive | 0.864 µM (active) | inactive | inactive | inactive | – | inactive | – | inactive | inactive | inactive | – | – | inactive | inactive | – | inactive
14 | CC[C@H]1OC(=O)[C@H](C)[C@@H](O[C@H]2C[C@@](C)(OC)[C@@H](O)[C@H](C)O2)[C@H](C)[C@@H](O[C@@H]2O[C@H](C)C[C@H](N(C)C)[C@H]2O)[C@](C)(O)C[C@@H](C)CN(C)[C@H](C)[C@@H](O)[C@]1(C)O | inactive | – | inactive | inactive | – | inactive | inactive | inactive | inactive | inactive | inactive | inactive | inactive | inactive | inactive | inactive | inactive | – | – | inactive
15 | O=C1NC(=O)c2cccc3cccc1c23 | – | inactive | inactive | inactive | 10.9 µM (active) | inactive | inactive | inactive | inactive | inactive | inactive | inactive | inactive | inactive | inactive | – | inactive | inactive | inactive | inactive
16 | O=C(C(=O)c1ccco1)c1ccco1 | inactive | – | inactive | inactive | – | inactive | inactive | – | inactive | inactive | inactive | inactive | inactive | inactive | – | inactive | inactive | inactive | inactive | inactive
